Data taken from PubChem BioAssay (NCATS).
Records with an inconclusive call do not appear. Entries that show only a call come without a potency. Active and inactive are the calls of the source. Unless noted, calls follow the shape of the dose curve; as a rule, active = well fitted curve in the direction sought with a large enough effect; inconclusive = small, poorly fitted or top-dose-only effect, or another doubt; inactive = no such curve, though single readings can be large; an effect the other way counts as inactive or inconclusive.

Legend:
[1] = qHTS for Inhibitors of the Functional Ribonucleoprotein Complex (vRNP) of Lassa (LASV) Arenavirus: LASV Primary Screen - GLuc reporter signal (AID 1347082; calls by dose curve; tested in HEK293 reporter line; also: nearly all actives have a fitted effect of over 60% in size)
[2] = qHTS for Inhibitors of the Functional Ribonucleoprotein Complex (vRNP) of Lassa (LASV) Arenavirus: Viability assay - alamar blue signal for LASV Primary Screen (AID 1347083; calls by dose curve; tested in HEK293 reporter line; also: nearly all actives have a fitted effect of over 80% in size)
[3] = qHTS for Inhibitors of the Functional Ribonucleoprotein Complex (vRNP) of Lymphocytic Choriomeningitis Arenaviruses (LCMV): Viability assay - alamar blue signal for LCMV Primary Screen (AID 1347085; calls by dose curve; tested in HEK293 reporter line; also: nearly all actives have a fitted effect of over 80% in size)
[4] = molecular target: Nucleoprotein (Lymphocytic choriomeningitis virus (strain Armstrong)) (UniProt P09992); experiment: qHTS for Inhibitors of the Functional Ribonucleoprotein Complex (vRNP) of Lymphocytic Choriomeningitis Arenaviruses (LCMV): LCMV Primary Screen - GLuc reporter signal (AID 1347086; calls by dose curve; also: nearly all actives have a fitted effect of over 70% in size)
Chain of Nucleoprotein (Lymphocytic choriomeningitis virus (strain Armstrong)) (P09992 whole entry, looked up): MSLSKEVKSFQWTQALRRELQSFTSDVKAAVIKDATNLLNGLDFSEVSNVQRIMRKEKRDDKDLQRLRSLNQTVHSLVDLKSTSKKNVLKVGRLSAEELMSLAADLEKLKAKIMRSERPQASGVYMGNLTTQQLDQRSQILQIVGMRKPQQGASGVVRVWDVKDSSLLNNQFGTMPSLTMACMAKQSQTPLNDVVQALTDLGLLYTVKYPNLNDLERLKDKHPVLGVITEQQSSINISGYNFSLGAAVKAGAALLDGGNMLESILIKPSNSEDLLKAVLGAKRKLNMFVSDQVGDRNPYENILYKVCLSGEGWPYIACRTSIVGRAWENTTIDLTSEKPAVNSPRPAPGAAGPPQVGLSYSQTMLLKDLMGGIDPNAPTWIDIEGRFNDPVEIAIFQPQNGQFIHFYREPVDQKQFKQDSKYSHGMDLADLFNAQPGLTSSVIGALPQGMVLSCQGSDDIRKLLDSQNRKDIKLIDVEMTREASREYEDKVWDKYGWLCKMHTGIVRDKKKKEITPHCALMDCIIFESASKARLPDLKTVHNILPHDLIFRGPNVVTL

[5] = qHTS of pediatric cancer cell lines to identify multiple opportunities for drug repurposing: Primary screen for TC32 cells (AID 1347089); also: nearly all actives have a fitted effect of over 60% in size
Method in brief: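 TC32 cells, 500-1,000/well in growth medium, compound-treated 48 h at 37 °C; viability from CellTiter-Glo luminescence. Primary screen: MIPE 11-point (0.78 nM–46 µM final), NPC 8-point (0.59 nM–46 µM final); confirmatory at 11-point dilutions.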

[6] = qHTS of pediatric cancer cell lines to identify multiple opportunities for drug repurposing: Primary screen for SJ-GBM2 cells (AID 1347091)
Method in brief: (§1)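 Viability measured as metabolically active cells via CellTiter-Glo luminescence following 48 hours of compound exposure, 11-point dilutions in confirmatory testing. 500-1,000 cells/well plated 5 hours before dosing; controls were DMSO and 2.3 µM bortezomib.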

[7] = qHTS of pediatric cancer cell lines to identify multiple opportunities for drug repurposing: Primary screen for SK-N-MC cells (AID 1347093)
Method in brief: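 Metabolically active cells were quantified by ATP-dependent luminescence (CellTiter-Glo, 15 min at room temperature) following 48 h treatment. Cells had been plated at 500-1,000 per well and settled for 5 h beforehand.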

[8] = qHTS of pediatric cancer cell lines to identify multiple opportunities for drug repurposing: Primary screen for U-2 OS cells (AID 1347096); also: nearly all actives have a fitted effect of over 50% in size
Method in brief: (§2)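 Viability after 48 h compound treatment at 37C, 500-1,000 cells/well, read as ATP luminescence with CellTiter-Glo. Primary screens used 11-point (MIPE, 0.78 nM-46 µM) or 8-point (NPC, 0.59 nM-46 µM) final concentrations; follow-up screens used 11-point dilutions.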

[9] = qHTS of pediatric cancer cell lines to identify multiple opportunities for drug repurposing: Primary screen for Saos-2 cells (AID 1347097); also: nearly all actives have a fitted effect of over 40% in size
Method in brief: (§3)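 500-1,000 cells/well; 5 h pre-incubation 37 °C/5% CO2; compound pinned; 48 h; CellTiter-Glo, 15 min RT; luminescence. MIPE 11-pt from 0.78 nM, NPC 8-pt from 0.59 nM final. Bortezomib 2.3 µM final as positive control.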

[10] = qHTS of pediatric cancer cell lines to identify multiple opportunities for drug repurposing: Primary screen for LAN-5 cells (AID 1347100)
Method in brief: as §2

[11] = qHTS of pediatric cancer cell lines to identify multiple opportunities for drug repurposing: Primary screen for BT-37 cells (AID 1347094)
Method in brief: as §3

[12] = qHTS of pediatric cancer cell lines to identify multiple opportunities for drug repurposing: Primary screen for NB-EBc1 cells (AID 1347095)
Method in brief: as §3

[13] = qHTS of pediatric cancer cell lines to identify multiple opportunities for drug repurposing: Primary screen for SK-N-SH cells (AID 1347098); also: nearly all actives have a fitted effect of over 65% in size
Method in brief: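 Cells (500-1,000/well) rested 5 h, then received compounds for 48 h; metabolically active cells were measured by CellTiter-Glo luminescence. Final concentrations spanned up to 46 µM (MIPE, 11-point) or 0.59 nM-46 µM (NPC, 8-point) in primary screens, 11-point in follow-ups.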

[14] = qHTS of pediatric cancer cell lines to identify multiple opportunities for drug repurposing: Primary screen for NB1643 cells (AID 1347099); also: nearly all actives have a fitted effect of over 50% in size
Method in brief: as §3

[15] = qHTS of pediatric cancer cell lines to identify multiple opportunities for drug repurposing: Primary screen for A673 cells (AID 1347092); also: nearly all actives have a fitted effect of over 45% in size
Method in brief: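 A673 cells (500-1,000 cells/well) were treated 48 hours at 37 degrees C with compounds at 11-point (0.78 nM to 46 µM) or 8-point (0.59 nM to 46 µM) dilutions. Viability read by CellTiter-Glo luminescence; concentration-response curves fitted.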

[16] = qHTS of pediatric cancer cell lines to identify multiple opportunities for drug repurposing: Primary screen for DAOY cells (AID 1347090); also: nearly all actives have a fitted effect of over 55% in size
Method in brief: as §1
Potency is read from the fitted curve at half-maximal effect.

SMILES	Potency [1]	Potency [2]	Potency [3]	Potency [4]	Potency [5]	Potency [6]	Potency [7]	Potency [8]	Potency [9]	Potency [10]	Potency [11]	Potency [12]	Potency [13]	Potency [14]	Potency [15]	Potency [16]
O=C(N[C@@H](COc1ccc2[nH]c(=O)[nH]c2c1)c1ccccc1)c1cccn(Cc2ccc(F)c(F)c2)c1=O	inactive	inactive	inactive	inactive	inactive	20900 nM (active)	18700 nM (active)	inactive	18700 nM (active)	inactive	–	–	–	–	–	–
CCc1c(C(=O)C(N)=O)c2c(OCC(=O)O)cccc2n1Cc1ccccc1	inactive	inactive	inactive	inactive	inactive	inactive	–	inactive	inactive	inactive	inactive	inactive	inactive	inactive	–	–
C#C[C@]1(O)C=C[C@@H]2[C@@H]3CCC4=CC(=O)CC[C@@H]4[C@H]3CC[C@@]21CC	inactive	inactive	inactive	inactive	inactive	inactive	–	inactive	inactive	inactive	inactive	–	inactive	8330 nM (active)	inactive	–
C=C1C[C@H]2[C@H]3CCC(=O)[C@@]3(C)CC[C@@H]2[C@@]2(C)C=CC(=O)C=C12	inactive	inactive	inactive	inactive	inactive	inactive	–	inactive	inactive	inactive	–	inactive	inactive	–	–	inactive
CS(=O)(=O)c1ccc(C(=O)C2C(=O)CCCC2=O)c([N+](=O)[O-])c1	inactive	inactive	inactive	inactive	inactive	inactive	1 nM (active)	inactive	inactive	inactive	inactive	inactive	inactive	1 nM (active)	inactive	–
CC(O)=C(C#N)C(=O)Nc1cc(Br)ccc1Br	inactive	inactive	inactive	inactive	inactive	–	332 nM (active)	inactive	–	–	–	–	–	1320 nM (active)	inactive	inactive
C1=C2CCCN[C@H]2[C@@H]2C[C@H]1[C@@H]1CCCCN1C2	inactive	inactive	inactive	inactive	inactive	inactive	–	inactive	inactive	inactive	inactive	inactive	inactive	–	–	–
O=[N+]([O-])c1ccc([As](=O)(O)O)cc1	inactive	inactive	inactive	inactive	inactive	inactive	inactive	inactive	inactive	inactive	inactive	inactive	–	inactive	inactive	–
O=[N+]([O-])c1ncc[nH]1	inactive	inactive	inactive	inactive	inactive	inactive	inactive	inactive	inactive	inactive	inactive	inactive	inactive	–	inactive	–
O=C(O)CNC(=O)c1c(O)c2ccccc2n(Cc2ccccc2)c1=O	inactive	inactive	inactive	inactive	inactive	inactive	–	inactive	inactive	inactive	inactive	–	–	inactive	–	inactive
CC(C)NCC(O)c1ccc([N+](=O)[O-])cc1 (stereo not given)	inactive	inactive	inactive	inactive	inactive	inactive	inactive	inactive	inactive	inactive	inactive	inactive	inactive	inactive	inactive	–
CSCC[C@@H](NC(=O)[C@@H](Cc1ccccc1)NC(=O)CNC(=O)CNC(=O)[C@@H](N)Cc1ccc(O)cc1)C(=O)O	inactive	inactive	inactive	inactive	inactive	inactive	inactive	inactive	inactive	inactive	inactive	inactive	inactive	inactive	inactive	–
CCCCOC(=O)c1ccccc1C(=O)OCc1ccccc1	inactive	inactive	inactive	inactive	inactive	inactive	inactive	inactive	inactive	inactive	inactive	inactive	inactive	inactive	inactive	–
CCN1C[C@]2(OC(=O)c3ccccc3NC(C)=O)CC[C@H](OC)[C@@]34[C@H]5CC6[C@@H](OC)C[C@](O)(C(C[C@@H]23)[C@@H]14)[C@@]5(O)[C@@H]6OC	inactive	inactive	inactive	inactive	inactive	inactive	–	inactive	inactive	inactive	inactive	inactive	–	–	inactive	–
COc1cc([C@@H]2c3cc4c(cc3[C@@H](O)C3COC(=O)C32)OCO4)cc(OC)c1O (stereo not given in full)	inactive	86.3 nM (active)	172 nM (active)	153 nM (active)	370 nM (active)	14.8 nM (active)	46.9 nM (active)	inactive	20.9 nM (active)	13.2 nM (active)	–	6.6 nM (active)	–	6620 nM (active)	37.2 nM (active)	–
CCC(=O)O[C@@H]1C=C2CCC3C(CCC4(C)C3CC[C@@H]4OC(=O)CC)C2CC1 (stereo not given in full)	inactive	inactive	inactive	inactive	inactive	inactive	inactive	inactive	inactive	inactive	inactive	inactive	inactive	inactive	inactive	–
NC1=NC(=O)N2CC12 (stereo not given)	inactive	inactive	inactive	inactive	inactive	inactive	–	inactive	13200 nM (active)	–	19300 nM (active)	inactive	inactive	inactive	–	inactive
CC(C)N(CCNC(=O)CN1CCCC1=O)C(C)C	inactive	inactive	inactive	inactive	inactive	inactive	inactive	inactive	inactive	inactive	inactive	inactive	inactive	inactive	inactive	–
O=C(O)COc1ccccc1	inactive	inactive	inactive	inactive	inactive	inactive	inactive	inactive	inactive	inactive	inactive	inactive	inactive	inactive	inactive	–
C[C@]12Cc3cn[nH]c3C[C@@H]1CC[C@@H]1[C@H]2CC[C@@]2(C)[C@H]1CC[C@]2(C)O	inactive	inactive	inactive	inactive	inactive	–	469 nM (active)	inactive	inactive	inactive	–	–	–	inactive	14800 nM (active)	inactive
C[C@]12CC[C@H](O)CC1=CC[C@H]1[C@H]3CCC(=O)[C@@]3(C)CC[C@@H]12	inactive	inactive	inactive	inactive	inactive	–	16600 nM (active)	inactive	–	–	–	–	inactive	–	18700 nM (active)	23500 nM (active)
C[C@H]1CCCC=CC2C[C@H](O)C[C@@H]2[C@H](O)C=CC(=O)O1 (stereo not given in full)	27.3 nM (active)	24.3 nM (active)	19.3 nM (active)	10.9 nM (active)	13.1 nM (active)	1 nM (active)	1 nM (active)	1 nM (active)	3720 nM (active)	1 nM (active)	–	1 nM (active)	1 nM (active)	1 nM (active)	–	–
O=C(O)C(Cl)Cl	inactive	inactive	inactive	inactive	inactive	inactive	inactive	inactive	inactive	inactive	–	inactive	inactive	inactive	inactive	–
CCOC(=O)c1cncn1[C@H](C)c1ccccc1	inactive	inactive	inactive	inactive	inactive	inactive	inactive	inactive	inactive	inactive	inactive	inactive	–	inactive	inactive	–
C[C@@H]1CC[C@H]2[C@@H](C)C(=O)O[C@@H]3O[C@@]4(C)CC[C@H]1[C@]32OO4	inactive	inactive	inactive	inactive	inactive	inactive	11800 nM (active)	inactive	inactive	inactive	–	–	inactive	inactive	inactive	–
CN1CCN(c2ccc([N+](=O)[O-])c3no[n+]([O-])c23)CC1	inactive	inactive	inactive	inactive	inactive	23500 nM (active)	18700 nM (active)	inactive	26400 nM (active)	–	–	–	inactive	–	23500 nM (active)	–
CCCN1CCO[C@@H]2c3cc(O)ccc3OC[C@@H]21	inactive	inactive	inactive	inactive	inactive	–	–	inactive	inactive	14800 nM (active)	21700 nM (active)	16600 nM (active)	21500 nM (active)	–	–	inactive
O=C1C(I)=CC(=C(c2cc(I)c(O)c(I)c2)c2ccccc2C(=O)O)C=C1I	inactive	inactive	inactive	inactive	inactive	inactive	–	inactive	inactive	inactive	inactive	inactive	inactive	–	–	inactive
